# Reference: PubChem BioAssay (NCI)
# This is part of a sample that, as a whole, favours compounds with a hit. Of some 79,000 tested, about 15% had one in any assay. Values without a mark were called inactive. Calls of active or inactive are those of the source. Cut-off read from the data, not from the text of the source: active = growth inhibition above about 70%; inactive = the rest.
# Legend:
# [1] = NCI Yeast Anticancer Drug Screen. Data for the mlh1 strain (AID 171);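 note: 0% = growth of vehicle-treated control cultures of the same strain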; conditions: S. cerevisiae mlh1 strain growth inhibition, stronger effect = higher value
# Procedure, shortened: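 Test agents were incubated with yeast bearing a defined DNA damage repair or cell cycle control alteration; values are growth inhibition normalised to vehicle-treated cultures.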
# [2] = NCI Yeast Anticancer Drug Screen. Data for the sgs1 strain (AID 173);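 note: 0% = growth of vehicle-only control cultures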; conditions: S. cerevisiae sgs1 mutant, stronger effect = higher value
# Procedure, shortened: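 Strain with an altered DNA repair or cell cycle pathway exposed to compound. Growth then measured. Value = inhibition versus vehicle control.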
# [3] = NCI Yeast Anticancer Drug Screen. Data for the mlh1 rad18 strain (AID 175); conditions: S. cerevisiae mlh1 rad18 strain growth inhibition, stronger effect = higher value
# Procedure, shortened: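 A repair-deficient yeast strain is exposed to test compound, and growth is scored relative to vehicle-treated controls.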
# [4] = NCI Yeast Anticancer Drug Screen. Data for the rad18 strain (AID 177); conditions: S. cerevisiae rad18 mutant growth inhibition, stronger effect = higher value
# Procedure, shortened: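 DNA-repair-defective yeast; compound treatment; growth inhibition scored against vehicle.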
# [5] = NCI Yeast Anticancer Drug Screen. Data for the rad52 strain (AID 147);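 note: 0% = growth of vehicle-treated control cultures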; conditions: S. cerevisiae rad52 mutant growth inhibition, stronger effect = higher value
# Procedure, shortened: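 Growth of repair-deficient yeast cells was compared between compound-treated and vehicle-treated cultures to give percent inhibition.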
# [6] = NCI Yeast Anticancer Drug Screen. Data for the wt1 strain (AID 149);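 note: 0% = growth of vehicle-treated wt1 cultures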; conditions: S. cerevisiae wt1 strain (SPY 50644) growth inhibition, stronger effect = higher value
# Procedure, shortened: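 Using yeast strain wt1, compound-induced growth inhibition was determined against vehicle-treated cultures.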
# [7] = NCI Yeast Anticancer Drug Screen. Data for the mgt1 strain (AID 153); conditions: S. cerevisiae mgt1 mutant growth inhibition, stronger effect = higher value
# Procedure, shortened: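 Compounds were applied to mgt1 mutant yeast, and growth was then compared against vehicle-treated control cultures to give percent inhibition.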
# [8] = NCI Yeast Anticancer Drug Screen. Data for the rad50 strain (AID 155);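 note: 0% = growth of vehicle-only cultures of the same strain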; conditions: S. cerevisiae rad50 strain growth inhibition, stronger effect = higher value
# Procedure, shortened: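 Relative growth inhibition (compound vs vehicle) was measured in yeast with a defined repair-gene alteration.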
# [9] = NCI Yeast Anticancer Drug Screen. Data for the mec2-1 strain (AID 157); conditions: S. cerevisiae mec2-1 strain, stronger effect = higher value
# Procedure, shortened: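 Compounds were applied to mec2-1 yeast cells. Their growth was then compared with that of vehicle-treated cultures to give growth inhibition.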
# [10] = NCI Yeast Anticancer Drug Screen. Data for the rad14 strain (AID 159);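 note: 0% = growth of vehicle-treated control cultures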; conditions: S. cerevisiae rad14 strain growth inhibition, stronger effect = higher value
# Procedure, shortened: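 Screen for anticancer potential: a yeast strain altered in DNA damage repair is grown with compound, and reduced growth is quantified against vehicle controls.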
# [11] = NCI Yeast Anticancer Drug Screen. Data for the sgs1 mgt1 strain (AID 161);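 note: 0% = growth of cultures given vehicle only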; conditions: S. cerevisiae sgs1 mgt1 strain, stronger effect = higher value
# Procedure, shortened: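 Growth of a repair-deficient yeast mutant was monitored after compound treatment and expressed as inhibition relative to vehicle-treated cultures.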
# [12] = NCI Yeast Anticancer Drug Screen. Data for the CLN2oe strain (AID 163);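 note: 0% = growth of vehicle-only control cultures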; conditions: S. cerevisiae CLN2oe strain, stronger effect = higher value
# Procedure, shortened: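 Cells of an engineered yeast line with disturbed cell-cycle regulation are treated with compound. Inhibition of growth is then calculated relative to the vehicle-treated reference.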
# [13] = NCI Yeast Anticancer Drug Screen. Data for the cln2 rad14 strain (AID 165);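 note: 0% = growth equal to vehicle treated cultures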; conditions: S. cerevisiae cln2 rad14 strain, stronger effect = higher value
# Procedure, shortened: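 Strain: cln2 rad14 yeast, altered in cell cycle control and DNA damage repair. Read-out: growth inhibition vs vehicle.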
# [14] = NCI Yeast Anticancer Drug Screen. Data for the bub3 strain (AID 167); conditions: S. cerevisiae bub3 mutant strain, stronger effect = higher value
# Procedure, shortened: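 Screening used yeast with an engineered genetic alteration affecting cell cycle control. Compound-exposed cultures were compared with vehicle cultures, and reduced growth was taken as inhibition.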
# [15] = NCI Yeast Anticancer Drug Screen. Data for the wt2 strain (AID 169);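 note: 0% = growth of vehicle-treated yeast cultures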; conditions: S. cerevisiae wt2 strain growth inhibition, stronger effect = higher value
# Procedure, shortened: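 Growth of compound-treated yeast is measured and expressed as inhibition relative to vehicle-only controls.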
# [16] = at 5.0 µM (retest, dose inferred, filed as 0.5)
# [17] = at 50.0 µM (retest, dose inferred, filed as 5.0)
structure (smiles),measurement,setting,value
COc1ccc(-c2cc(-c3cc(C)cc(Cl)c3O)nc3[nH]c(=S)[nH]c(=S)c23)cc1,growth inhibition,[1]; at 1.2 µM,-1%
same,growth inhibition,[1]; at 3.7 µM,-2%
same,growth inhibition,[1]; at 11.0 µM,0%
same,growth inhibition,[1]; at 33.0 µM,10%
same,growth inhibition,[1]; at 100.0 µM,87% (active)
same,growth inhibition,[2]; at 1.2 µM,1%
same,growth inhibition,[2]; at 3.7 µM,-2%
same,growth inhibition,[2]; at 11.0 µM,-1%
same,growth inhibition,[2]; at 33.0 µM,16%
same,growth inhibition,[2]; at 100.0 µM,93% (active)
same,growth inhibition,[3]; [16],-31%
same,growth inhibition,[3]; [17],86% (active)
same,growth inhibition,[3]; at 50.0 µM,87.1% (active)
same,growth inhibition,[4]; at 1.2 µM,0%
same,growth inhibition,[4]; at 3.7 µM,-2%
same,growth inhibition,[4]; at 11.0 µM,-16%
same,growth inhibition,[4]; at 33.0 µM,8%
same,growth inhibition,[4]; at 100.0 µM,61%
C/C(=N/NC(=S)Nc1ccccc1C)c1ccccn1,growth inhibition,[5]; at 1.2 µM,2%
same,growth inhibition,[5]; at 3.7 µM,9%
same,growth inhibition,[5]; at 11.0 µM,15%
same,growth inhibition,[5]; at 33.0 µM,17%
same,growth inhibition,[5]; at 100.0 µM,7%
same,growth inhibition,[6]; at 1.2 µM,-11%
same,growth inhibition,[6]; at 3.7 µM,-10%
same,growth inhibition,[6]; at 11.0 µM,-9%
same,growth inhibition,[6]; at 33.0 µM,-10%
same,growth inhibition,[6]; at 100.0 µM,-8%
same,growth inhibition,[7]; at 1.2 µM,-6%
same,growth inhibition,[7]; at 3.7 µM,-10%
same,growth inhibition,[7]; at 11.0 µM,4%
same,growth inhibition,[7]; at 33.0 µM,-22%
same,growth inhibition,[7]; at 100.0 µM,-5%
same,growth inhibition,[8]; at 1.2 µM,1%
same,growth inhibition,[8]; at 3.7 µM,5%
same,growth inhibition,[8]; [16],9%
same,growth inhibition,[8]; at 11.0 µM,-9%
same,growth inhibition,[8]; at 33.0 µM,7%
same,growth inhibition,[8]; [17],12%
same,growth inhibition,[8]; at 50.0 µM,78% (active)
same,growth inhibition,[8]; at 100.0 µM,5%
same,growth inhibition,[9]; at 1.2 µM,-3%
same,growth inhibition,[9]; at 3.7 µM,-10%
same,growth inhibition,[9]; [16],-40%
same,growth inhibition,[9]; at 11.0 µM,-9%
same,growth inhibition,[9]; at 33.0 µM,-9%
same,growth inhibition,[9]; [17],1%
same,growth inhibition,[9]; at 50.0 µM,47%
same,growth inhibition,[9]; at 100.0 µM,-6%
same,growth inhibition,[10]; at 1.2 µM,-11%
same,growth inhibition,[10]; at 3.7 µM,-11%
same,growth inhibition,[10]; at 11.0 µM,-11%
same,growth inhibition,[10]; at 33.0 µM,-14%
same,growth inhibition,[10]; at 100.0 µM,-6%
same,growth inhibition,[11]; [16],-35%
same,growth inhibition,[11]; [17],15%
same,growth inhibition,[11]; at 50.0 µM,79.8% (active)
same,growth inhibition,[12]; at 1.2 µM,-8%
same,growth inhibition,[12]; at 3.7 µM,-6%
same,growth inhibition,[12]; at 11.0 µM,-9%
same,growth inhibition,[12]; at 33.0 µM,-11%
same,growth inhibition,[12]; at 100.0 µM,-11%
same,growth inhibition,[13]; [16],12%
same,growth inhibition,[13]; [17],14%
same,growth inhibition,[13]; at 50.0 µM,87.5% (active)
same,growth inhibition,[14]; at 1.2 µM,-7%
same,growth inhibition,[14]; at 3.7 µM,1%
same,growth inhibition,[14]; [16],-32%
same,growth inhibition,[14]; at 11.0 µM,4%
same,growth inhibition,[14]; at 33.0 µM,-2%
same,growth inhibition,[14]; [17],57%
same,growth inhibition,[14]; at 50.0 µM,65%
same,growth inhibition,[14]; at 100.0 µM,-9%
same,growth inhibition,[15]; at 1.2 µM,-6%
same,growth inhibition,[15]; at 3.7 µM,-6%
same,growth inhibition,[15]; at 11.0 µM,-5%
same,growth inhibition,[15]; at 33.0 µM,-5%
same,growth inhibition,[15]; at 100.0 µM,-5%
same,growth inhibition,[2]; at 1.2 µM,-6%
same,growth inhibition,[2]; at 3.7 µM,-5%
same,growth inhibition,[2]; at 11.0 µM,-5%
same,growth inhibition,[2]; at 33.0 µM,-7%
same,growth inhibition,[2]; at 100.0 µM,-6%
same,growth inhibition,[3]; [16],-15%
same,growth inhibition,[3]; [17],-1%
same,growth inhibition,[3]; at 50.0 µM,86.5% (active)
same,growth inhibition,[4]; at 1.2 µM,0%
same,growth inhibition,[4]; at 3.7 µM,3%
same,growth inhibition,[4]; at 11.0 µM,3%
same,growth inhibition,[4]; at 33.0 µM,-17%
same,growth inhibition,[4]; at 100.0 µM,-4%
O=S(=O)(NC1CCCC(c2ccccc2)C1)c1ccccc1 (centres undefined),growth inhibition,[5]; at 1.2 µM,1%
same,growth inhibition,[5]; at 3.7 µM,3%
same,growth inhibition,[5]; at 11.0 µM,3%
same,growth inhibition,[5]; at 33.0 µM,10%
same,growth inhibition,[5]; at 100.0 µM,90% (active)
same,growth inhibition,[6]; at 1.2 µM,-1%
same,growth inhibition,[6]; at 3.7 µM,-4%
same,growth inhibition,[6]; at 11.0 µM,2%
same,growth inhibition,[6]; at 33.0 µM,-3%
same,growth inhibition,[6]; at 100.0 µM,50%
same,growth inhibition,[7]; at 1.2 µM,-3%
same,growth inhibition,[7]; at 3.7 µM,-2%
same,growth inhibition,[7]; at 11.0 µM,-1%
same,growth inhibition,[7]; at 33.0 µM,-2%
same,growth inhibition,[7]; at 100.0 µM,95% (active)
same,growth inhibition,[8]; at 1.2 µM,3%
same,growth inhibition,[8]; at 3.7 µM,3%
same,growth inhibition,[8]; [16],-9%
same,growth inhibition,[8]; at 11.0 µM,2%
same,growth inhibition,[8]; at 33.0 µM,11%
same,growth inhibition,[8]; [17],71% (active)
same,growth inhibition,[8]; at 50.0 µM,18.2%
same,growth inhibition,[8]; at 100.0 µM,93% (active)
same,growth inhibition,[9]; at 1.2 µM,-8%
same,growth inhibition,[9]; at 3.7 µM,-2%
same,growth inhibition,[9]; [16],-12%
same,growth inhibition,[9]; at 11.0 µM,-3%
same,growth inhibition,[9]; at 33.0 µM,0%
same,growth inhibition,[9]; [17],-7%
same,growth inhibition,[9]; at 50.0 µM,24.6%
same,growth inhibition,[9]; at 100.0 µM,82% (active)
same,growth inhibition,[10]; at 1.2 µM,1%
same,growth inhibition,[10]; at 3.7 µM,2%
same,growth inhibition,[10]; at 11.0 µM,2%
same,growth inhibition,[10]; at 33.0 µM,4%
same,growth inhibition,[10]; at 100.0 µM,96% (active)
same,growth inhibition,[11]; [16],-24%
same,growth inhibition,[11]; [17],23%
same,growth inhibition,[11]; at 50.0 µM,19.4%
same,growth inhibition,[12]; at 1.2 µM,-4%
same,growth inhibition,[12]; at 3.7 µM,-4%
same,growth inhibition,[12]; at 11.0 µM,2%
same,growth inhibition,[12]; at 33.0 µM,9%
same,growth inhibition,[12]; at 100.0 µM,95% (active)
same,growth inhibition,[13]; [16],-13%
same,growth inhibition,[13]; [17],16%
same,growth inhibition,[13]; at 50.0 µM,50.8%
same,growth inhibition,[14]; at 1.2 µM,1%
same,growth inhibition,[14]; at 3.7 µM,-1%
same,growth inhibition,[14]; [16],-8%
same,growth inhibition,[14]; at 11.0 µM,0%
same,growth inhibition,[14]; at 33.0 µM,15%
same,growth inhibition,[14]; [17],76% (active)
same,growth inhibition,[14]; at 50.0 µM,60.8%
same,growth inhibition,[14]; at 100.0 µM,87% (active)
same,growth inhibition,[15]; at 1.2 µM,-4%
same,growth inhibition,[15]; at 3.7 µM,-7%
same,growth inhibition,[15]; at 11.0 µM,-3%
same,growth inhibition,[15]; at 33.0 µM,-6%
same,growth inhibition,[15]; at 100.0 µM,90% (active)
same,growth inhibition,[1]; at 1.2 µM,-2%
same,growth inhibition,[1]; at 3.7 µM,0%
same,growth inhibition,[1]; at 11.0 µM,-1%
same,growth inhibition,[1]; at 33.0 µM,3%
same,growth inhibition,[1]; at 100.0 µM,82% (active)
same,growth inhibition,[2]; at 1.2 µM,-4%
same,growth inhibition,[2]; at 3.7 µM,4%
same,growth inhibition,[2]; at 11.0 µM,-2%
same,growth inhibition,[2]; at 33.0 µM,1%
same,growth inhibition,[2]; at 100.0 µM,97% (active)
same,growth inhibition,[3]; [16],-26%
same,growth inhibition,[3]; [17],76% (active)
same,growth inhibition,[3]; at 50.0 µM,57.8%
same,growth inhibition,[4]; at 1.2 µM,0%
same,growth inhibition,[4]; at 3.7 µM,-2%
same,growth inhibition,[4]; at 11.0 µM,1%
same,growth inhibition,[4]; at 33.0 µM,3%
same,growth inhibition,[4]; at 100.0 µM,93% (active)
